Screens as filed in PubChem.
The list is not random: actives were taken first. Their share in the collection is about 0.4%.
FMDV antiviral: FMDV antiviral activity by firefly signal; FMDV antiviral cell assay, firefly luciferase signal; AID 1745856; Potency, µM (top dose mostly 57.5 µM), for inactives: at the top dose activity change, negative = inhibition, most hits filed as inhibitors; actives 0.23% (n = 120,000); also: nearly all actives have a fitted effect of over 60% in size
FMDV RLuc: antivirals against foot and mouth disease virus replicon. FMDV replicon cells, Renilla luciferase signal. Potency, µM (doses to about 57.5 µM), inactives show top-dose activity change, negative = inhibition, most hits filed as inhibitors. actives 0.32% (n = 120,000). AID 1745857; also: nearly all actives have a fitted effect of over 55% in size
The depositor's hits bear a star; u = inconclusive. Calls follow the shape of the full dose curve. % is scaled to controls: 0 for no effect and ±100 for the full control effect; potency is read from the fitted curve at half-maximal effect.

SMILES	FMDV antiviral	FMDV RLuc
Cc1oc2cc(OCC(=O)N3CCCC(C(=O)O)C3)ccc2c(=O)c1-c1ccc(Cl)cc1 (stereo not given)	-0.7%	-1.1%
Cc1cc(C)c(O)c(-c2n[nH]c3c2C(c2cccc(O)c2)N(Cc2cccnc2)C3=O)c1 (stereo not given)	0.0%	52.0%
O=S(=O)(/C(=C/c1ccc2ccccc2c1)c1nc2ccccc2[nH]1)c1ccccc1	35.5µM*	15.8µM*
COC(=O)c1ccc(COC(=O)C23CC4CC(CC(O)(C4)C2)C3)cc1	16.1%	-21.5%
COC(=O)Cc1c(C)c2ccc(OCc3ccccc3F)c(C)c2oc1=O	173.1%	15.5%
COc1ccc(CCNc2oc(COc3cccc(C)c3)nc2C#N)cc1OC	-8.6%	-13.6%
Clc1cccc(Nc2nc3nonc3nc2N2CCCCC2)c1	u	6.31µM*
COc1ccc(C(=O)NCCc2csc(-c3ccc(Cl)cc3)n2)cc1	-16.3%	-21.8%
CC(=O)c1cn(CCOc2cccc3ccccc23)c2ccccc12	u	12.6µM*
O=C(C1CCC(CNS(=O)(=O)c2ccc(Br)s2)CC1)N1CCN(c2ccc(F)cc2)CC1 (stereo not given)	u	6.31µM*
O=C(Oc1ccc(F)cc1)c1ccc(-c2nc3ccccc3s2)s1	10µM*	7.5%
COc1cccc(C(=O)N2CCC(c3nc4ccccc4s3)CC2)c1	-8.5%	-3.9%
O=C(Nc1ccccc1-c1nc2ccccc2s1)c1ccc(F)cc1	-12.8%	-9.0%
CCCCN(C)C(=O)C1CCCN(c2ncnc3onc(C)c23)C1 (stereo not given)	u	2µM*
O=C(CC1(C(=O)O)CCCCC1)Nc1ccc(NS(=O)(=O)c2ccc(F)cc2)cc1	6.2%	4.6%
Cc1ccc(NCc2nc3ccccc3n2CCOc2ccccc2C)cc1	31.5%	55.0%
CCOc1ccc2nc(N(Cc3cccnc3)C(=O)c3cccs3)sc2c1	55.4%	3.8%
Cc1cccc(-c2noc(-c3ccc(N4CCOCC4)c([N+](=O)[O-])c3)n2)c1	-23.3%	1.6%
Cc1ccc(CCNc2ncnc3onc(C)c23)cc1	1.78µM*	1.58µM*
COCCNC(=O)NC(=O)CN(C)Cc1cccs1	16.8%	0.6%
COc1ccc(C(=O)Nc2nc(-c3nnn(-c4ccccc4Br)c3C)ns2)cc1	14.1µM*	14.1µM*
CCCNc1ncnc2onc(-c3ccc(C)cc3)c12	8.4%	15.4%
CCc1nc2ccccc2n1CCCCOc1ccccc1C	11.2µM*	u
COc1ccc(OC)c(C2CCCN2C(=O)Cn2cccnc2=O)c1 (stereo not given)	-10.3%	-9.6%
CCOc1ccc2nc(NC(=O)CS(=O)(=O)c3ccc(Cl)cc3)sc2c1	8.91µM*	u
SMILES	FMDV antiviral	FMDV RLuc
Cc1cccc(C(=O)N2CCN(Cc3ccc(-c4cccc(F)c4)s3)CC2)n1	10µM*	u
COc1ccc(/C=C(/C#N)c2nc3ccccc3[nH]2)cc1	144.6%	213.2%
C=CCNc1nc2c(c(=O)n(C)c(=O)n2C)n1Cc1ccccc1Cl	-13.6%	-19.0%
CC(C)NC(=O)/C(C#N)=C\c1cccc(/C=C(/C#N)C(=O)NC(C)C)c1	28.2µM*	-33.9%
Cc1cc(OC(C)C(=O)NCCCO)c2c(C)c(C)c(=O)oc2c1 (stereo not given)	25.0%	16.2%
CNc1nc2c(c(=O)n(C)c(=O)n2C)n1CC(O)COc1ccc(C)cc1 (stereo not given)	u	11.2µM*
COc1cc(C(=O)OCC(=O)NC(=O)NCc2ccco2)cc(OC)c1C	4.9%	4.1%
COc1cccc(OC)c1OC(=O)COc1ccc2oc3c(c2c1)CCCC3	-2.7%	3.8%
CCCCOC(=O)c1ccc(NC(=O)c2ccc3c(c2)CCCN3S(C)(=O)=O)cc1	28.2µM*	22.4µM*
COc1ccc2c(=O)c(-c3ccc(OC)c(OC)c3)c(C(F)(F)F)oc2c1	23.6%	-6.5%
CC(=O)NCCNC(=O)c1cc2cc(C)ccc2nc1C	9.8%	-0.8%
CCCCCCNc1nc2c(c(=O)[nH]c(=O)n2C)n1Cc1cccc(C)c1	21.7%	6.2%
O=C(Nc1ccncc1)c1ccc(-c2ccccc2)cc1	-10.7%	3.16µM*
COc1ccc(NC(=O)CCc2nc(-c3ccc(C)cc3)no2)cc1S(=O)(=O)N1CCOCC1	-0.6%	u
CC(C)CCNc1nc2c(c(=O)n(C)c(=O)n2C)n1Cc1ccc(Cl)cc1	-0.9%	-8.6%
Cc1cc(=O)oc2cc(OC(=O)C(C)Oc3ccccc3Cl)ccc12 (stereo not given)	18.9%	-5.7%
COc1ccccc1COCC(O)Cn1nc(-c2ccccc2)c2ccccc2c1=O (stereo not given)	-8.2%	20.7%
Cc1ccc(NC(=O)CN2C(=O)C3(SCC(=O)N3c3cccc(Cl)c3)c3ccccc32)cc1C (stereo not given)	u	12.6µM*
Fc1cccc(F)c1/C=N/NC(=S)Nc1ccc(Cl)c(Cl)c1	137.0%	46.3%
COc1ccc(-c2noc(CCCC(=O)Nc3ccc(S(=O)(=O)N4CCCCCC4)cc3)n2)cc1	31.6µM*	u
COc1cc(Cl)c(C)cc1NC(=O)CCn1cnc2onc(-c3ccc(F)cc3)c2c1=O	8.8%	-0.7%
CCN1CCN(S(=O)(=O)c2ccc(Cl)c(C(=O)N3CCN(c4ccccn4)CC3)c2)CC1	-5.4%	-5.3%
Cn1c(=O)c2c(nc(Br)n2CC(=O)c2ccc(F)cc2)n(C)c1=O	9.0%	-8.5%
O=C(C1CN(C(=O)c2cccc(Cl)c2Cl)c2ccccc2O1)N1CCOCC1 (stereo not given)	-9.2%	26.1%
CC(=O)c1ccc(NC(=O)C(C)OC(=O)c2nn(-c3ccccc3)c(=O)c3ccccc23)cc1 (stereo not given)	0.0%	9.6%
SMILES	FMDV antiviral	FMDV RLuc
Cc1cccc(Cn2c(=O)n(-c3ccccc3C)c(=O)c3c2c2cc(C)ccc2n3C)c1	-15.6%	-8.6%
O=C(Nc1cccc(C(F)(F)F)c1)C(=Cc1cccc(Oc2ccccc2)c1)C(=O)Nc1cccc(C(F)(F)F)c1	4.47µM*	3.98µM*
CCS(=O)(=O)N1CCC(C(=O)N2CCN(c3cc(Cl)ccc3C)CC2)CC1	-19.2%	-25.1%
Fc1ccccc1-c1nc(-c2cccc(Br)c2)no1	0.0%	9.1%
CCCCCCNc1nc2c(c(=O)n(C)c(=O)n2C)n1Cc1cccc(C)c1	-0.2%	-6.7%
CC(C)c1cnc2c(c1SCC(=O)O)c(=O)n(C)c(=O)n2C	-13.8%	-4.2%
CCc1c(C(=O)NC(C)C)csc1C	7.2%	1.7%
COc1ccc(OCCN(C)C(=O)c2cn(C)c3ccccc23)cc1	166.2%	61.1%
O=C(Nc1c(F)cc(F)cc1Br)c1cc2ccccc2oc1=O	57.4%	-11.2%
CC(C)(C)c1ccc(O)c(C(C)(C)C)c1O	22.5%	14.7%
COc1ccc(N2CCN(C(=O)CCc3c(C)nc4cc(-c5cccc(F)c5)nn4c3C)CC2)cc1	25.1µM*	-4.5%
COc1ccc(C2CC(=O)Nc3cc4c(cc32)OCO4)c(OC)c1 (stereo not given)	16.2%	-7.0%
Cc1ccc(S(=O)(=O)N2CCN(C(=O)c3cc4cc(C)ccc4nc3C)CC2)cc1	13.7%	2.6%
CCc1c(C)sc2c1CCN(Cc1ccccc1)C2c1ccccc1 (stereo not given)	u	12.6µM*
CC(C)(C)c1cc(-c2nc3ccccc3[nH]2)n[nH]1	2.82µM*	7.9%
Cn1c(SCc2nc(-c3ccc(C(F)(F)F)cc3)no2)nc2ccsc2c1=O	22.4µM*	17.8µM*
O=C(Nc1ccc(C23CC4CC(CC(C4)C2)C3)cc1)c1ccccc1Cl	-9.6%	7.5%
